Results as given in publication PMC4336329 (PLoS ONE, 2015).
In all, about 310,000 compounds went through this assay and about 14,000 (4.5%) showed an effect of 50% or more. The effect is printed as a negative number. Many of the other results were omitted from the sample, so strong results are more common in it than they were.

The compounds below were run against human ether-à-go-go-related gene (hERG) potassium channel (human, UniProt Q12809) (assay: primary screen, population patch clamp on CHO cells stably expressing hERG; higher = less effect of the substance).
human ether-à-go-go-related gene (hERG) potassium channel, sequence (Q12809 whole entry, looked up): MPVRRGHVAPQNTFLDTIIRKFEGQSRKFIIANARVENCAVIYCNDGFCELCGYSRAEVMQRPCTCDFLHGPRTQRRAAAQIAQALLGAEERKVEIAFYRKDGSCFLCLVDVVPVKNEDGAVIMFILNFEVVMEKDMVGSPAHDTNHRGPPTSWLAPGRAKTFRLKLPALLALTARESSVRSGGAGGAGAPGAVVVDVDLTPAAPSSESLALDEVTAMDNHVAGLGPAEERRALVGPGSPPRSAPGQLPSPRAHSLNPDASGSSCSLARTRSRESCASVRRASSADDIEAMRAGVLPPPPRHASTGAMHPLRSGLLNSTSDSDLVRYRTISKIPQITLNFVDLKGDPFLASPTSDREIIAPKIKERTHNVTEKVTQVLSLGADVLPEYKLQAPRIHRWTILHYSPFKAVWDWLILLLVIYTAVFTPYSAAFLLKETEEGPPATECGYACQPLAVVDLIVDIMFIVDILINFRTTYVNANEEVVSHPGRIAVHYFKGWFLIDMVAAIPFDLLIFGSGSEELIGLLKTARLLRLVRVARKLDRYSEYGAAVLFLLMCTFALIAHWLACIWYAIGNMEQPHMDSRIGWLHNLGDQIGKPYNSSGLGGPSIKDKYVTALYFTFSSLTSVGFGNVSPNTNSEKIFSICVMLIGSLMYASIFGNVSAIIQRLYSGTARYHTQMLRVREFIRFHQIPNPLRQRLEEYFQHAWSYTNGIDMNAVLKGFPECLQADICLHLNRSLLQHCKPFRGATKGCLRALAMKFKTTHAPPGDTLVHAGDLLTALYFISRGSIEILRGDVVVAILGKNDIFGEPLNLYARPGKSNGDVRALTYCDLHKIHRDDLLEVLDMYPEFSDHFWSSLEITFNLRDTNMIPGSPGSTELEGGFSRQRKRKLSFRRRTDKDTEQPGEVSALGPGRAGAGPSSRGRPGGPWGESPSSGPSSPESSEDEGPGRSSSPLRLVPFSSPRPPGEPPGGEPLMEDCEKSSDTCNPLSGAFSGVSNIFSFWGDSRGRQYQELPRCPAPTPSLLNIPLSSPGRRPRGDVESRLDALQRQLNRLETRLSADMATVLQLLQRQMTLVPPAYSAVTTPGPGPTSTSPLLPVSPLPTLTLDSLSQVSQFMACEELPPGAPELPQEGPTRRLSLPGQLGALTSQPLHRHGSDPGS
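Note: peak tail current of the secondary pulse compared with the same well before compound.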

Question: For `CC1CN(Cc2ccccc2)c2nc3c(c(=O)n(CC(=O)O)c(=O)n3C)n2C1` (stereo not drawn), which “hERG current change (%, negative = inhibition) at 10uM” value is on record?
Answer: The value was 18.8%.

Question: How did the “hERG current change (%, negative = inhibition) at 10uM” value turn out when `O=C(NC1CC2CCCC(C1)N2S(=O)(=O)c1ccccc1)C1CCCCC1` (stereo not drawn) was run?
Answer: Its value is -2.61%.

Question: For `COCCNC(=O)c1onc(CSc2nc3ccccc3[nH]2)c1C(=O)NCCOC`, which “hERG current change (%, negative = inhibition) at 10uM” value is on record?
Answer: The value was -14.3%.

Question: Which “hERG current change (%, negative = inhibition) at 10uM” value does the source give for `CCC(=NCCc1c[nH]c2ccccc12)c1c(O)n(C)c(=O)n(C)c1=O` here?
Answer: Its value is -10.8%.

Question: How did the “hERG current change (%, negative = inhibition) at 10uM” value turn out when `CCOc1ccccc1C(=O)OCC(=O)Nc1ccc(OC(F)F)cc1` was run?
Answer: Its value is -54%.

Question: Which “hERG current change (%, negative = inhibition) at 10uM” value does the source give for `Brc1cccc(CNCc2cccs2)c1` here?
Answer: The value was -10.2%.

Question: For `CCOC(=O)COc1ccc(C(=O)Nc2cccc(Cl)c2C)cc1`, which “hERG current change (%, negative = inhibition) at 10uM” value is on record?
Answer: The value was 18.9%.

Question: With `CCN(CC)C1CCN(C(=O)c2ccc(OC3CCN(CCc4ccccc4)CC3)cc2)C1` (stereo not drawn) as the compound, how does the “hERG current change (%, negative = inhibition) at 10uM” value read?
Answer: Its value is 2.06%.

Question: For `CCOc1cc(CN2CCN(c3cccc(C(F)(F)F)c3)CC2)ccc1OC`, which “hERG current change (%, negative = inhibition) at 10uM” value is on record?
Answer: Its value is -16.6%.

Question: Which “hERG current change (%, negative = inhibition) at 10uM” value does the source give for `Cc1ccc(C(=O)C2CCN(S(=O)(=O)c3c(C)noc3C)CC2)cc1` here?
Answer: Its value is -67.3%.

Question: With `Cl.c1ccc(CN(CC2=NCCN2)c2ccccc2)cc1` as the compound, how does the “hERG current change (%, negative = inhibition) at 10uM” value read?
Answer: Its value is -29.7%.

Question: `COc1cccc(CC2(CO)CCCN(Cc3cc(F)ccc3-n3cccn3)C2)c1` (stereo not drawn) was tested. Which “hERG current change (%, negative = inhibition) at 10uM” value did it give?
Answer: Its value is -77.3%.

Question: With `Fc1cccc(-c2cc3nc4c(c(NCc5ccco5)n3n2)CCCC4)c1` as the compound, how does the “hERG current change (%, negative = inhibition) at 10uM” value read?
Answer: Its value is -33.2%.

Question: With `Cl.OCCNc1nc(NCc2ccccc2)c2ccccc2n1` as the compound, how does the “hERG current change (%, negative = inhibition) at 10uM” value read?
Answer: The value was -54.6%.

Question: Which “hERG current change (%, negative = inhibition) at 10uM” value does the source give for `CCN1CCN(C(C)CCc2ccccc2)CC1` (stereo not drawn) here?
Answer: Its value is -17.7%.

Question: With `COc1cc(CC(=O)Oc2ccc3c(c2)OCO3)cc(OC)c1OC` as the compound, how does the “hERG current change (%, negative = inhibition) at 10uM” value read?
Answer: Its value is -2.51%.

Question: Which “hERG current change (%, negative = inhibition) at 10uM” value does the source give for `CSc1snc(SCC(N)=O)c1C#N` here?
Answer: Its value is 20.6%.

Question: `COc1ccccc1N1CCN(c2ccnc3cc(Cl)ccc23)CC1` was tested. Which “hERG current change (%, negative = inhibition) at 10uM” value did it give?
Answer: The value was -43.4%.

Question: Which “hERG current change (%, negative = inhibition) at 10uM” value does the source give for `C/C=C(\C)C(=O)NNC(=O)c1sc(-c2ccccc2)nc1C` here?
Answer: The value was 16%.

Question: For `CC1CC(C)CN(CCCNC(=O)Cc2c(C(=O)O)n(C)c3ccccc23)C1` (stereo not drawn), which “hERG current change (%, negative = inhibition) at 10uM” value is on record?
Answer: Its value is -15.9%.

Question: How did the “hERG current change (%, negative = inhibition) at 10uM” value turn out when `CCC(C)N(C(=O)CN1C(=O)NC2(CCc3ccccc32)C1=O)C1CCS(=O)(=O)C1` (stereo not drawn) was run?
Answer: Its value is -3.41%.

Question: Which “hERG current change (%, negative = inhibition) at 10uM” value does the source give for `c1ccc(-n2cc(CNCCc3cscn3)c(-c3ccc4c(c3)OCO4)n2)cc1` here?
Answer: The value was -65.4%.

Question: Which “hERG current change (%, negative = inhibition) at 10uM” value does the source give for `CCOc1ccc(N2C(=O)CC(NCCc3ccc(S(N)(=O)=O)cc3)C2=O)cc1` (stereo not drawn) here?
Answer: Its value is -22%.

Question: How did the “hERG current change (%, negative = inhibition) at 10uM” value turn out when `Cc1ccccc1NC(=O)CSc1ccc2nnc(-c3ccccn3)n2n1` was run?
Answer: Its value is -23.8%.

Question: How did the “hERG current change (%, negative = inhibition) at 10uM” value turn out when `CC(=O)c1c(N2CCN(C)CC2)nc(=S)n(-c2cc(C)ccc2C)c1C` was run?
Answer: Its value is 28.7%.

Question: How did the “hERG current change (%, negative = inhibition) at 10uM” value turn out when `COC(=O)c1sccc1NC(=O)CN1CCN(c2ccc(F)cc2)CC1` was run?
Answer: Its value is 6.89%.

Question: For `O=C(N/N=C/c1ccc(OC(F)F)cc1OC(F)F)c1cccc(S(=O)(=O)N2CCOCC2)c1`, which “hERG current change (%, negative = inhibition) at 10uM” value is on record?
Answer: Its value is -33.1%.

Question: How did the “hERG current change (%, negative = inhibition) at 10uM” value turn out when `CC(=O)c1ccc(NC(=O)CSc2nnc(-c3ccoc3C)n2Cc2ccccc2)cc1` was run?
Answer: The value was -30.8%.

Question: With `COc1ccc(C(=O)NCCCSc2ccccc2)cc1F` as the compound, how does the “hERG current change (%, negative = inhibition) at 10uM” value read?
Answer: Its value is 8.32%.

Question: With `CCN(CC(=O)Nc1c(F)cccc1F)C(=O)c1cc([N+](=O)[O-])ccc1N1CCOCC1` as the compound, how does the “hERG current change (%, negative = inhibition) at 10uM” value read?
Answer: Its value is -4.57%.

Question: `C#CCOCCOCCOCCNc1nc(N2CCOCC2)nc(N2CCN(C(=O)CCCCCCCCCCNC(=O)[C@H](CO)n3cc(CCCSC)nn3)CC2)n1` was tested. Which “hERG current change (%, negative = inhibition) at 10uM” value did it give?
Answer: Its value is -0.214%.

Question: Which “hERG current change (%, negative = inhibition) at 10uM” value does the source give for `Cc1ccc(CSc2nc3c(c(N(C)C)n2)CCCC3)cc1` here?
Answer: Its value is -5.63%.

Question: How did the “hERG current change (%, negative = inhibition) at 10uM” value turn out when `Cc1cc(C(=O)NCC(=O)OCC(=O)Nc2ccc(OC(F)F)cc2)ccc1[N+](=O)[O-]` was run?
Answer: The value was -67.8%.

Question: How did the “hERG current change (%, negative = inhibition) at 10uM” value turn out when `COc1ccc(C(=O)Nc2ccnn2C2CCN(C3CCC3)CC2)cc1` was run?
Answer: The value was 20.7%.

Question: With `Cc1ccccc1OCC(=O)NN1C(=O)C2C3C=CC(O3)C2C1=O` (stereo not drawn) as the compound, how does the “hERG current change (%, negative = inhibition) at 10uM” value read?
Answer: Its value is 12.3%.

Question: `CC(=O)c1c(C)[nH]c(C(=O)NCCC2=CCCCC2)c1C` was tested. Which “hERG current change (%, negative = inhibition) at 10uM” value did it give?
Answer: The value was 4.77%.

Question: Which “hERG current change (%, negative = inhibition) at 10uM” value does the source give for `Cc1ccc(NC(=O)CSc2nnc([C@H](C)NC(=O)OC(C)(C)C)o2)c(C)c1` here?
Answer: Its value is -6.67%.

Question: With `CCOc1ccc(/C=N/NC(=O)c2[nH]c3ccc(C)cc3c2C)cc1` as the compound, how does the “hERG current change (%, negative = inhibition) at 10uM” value read?
Answer: The value was 12.4%.

Question: With `CCN(CCCNC(=O)c1nn(C)c2c1CS(=O)(=O)c1ccccc1-2)Cc1ccccc1` as the compound, how does the “hERG current change (%, negative = inhibition) at 10uM” value read?
Answer: Its value is -60.3%.
